Bioassay records (PubChem BioAssay)
Rows were chosen to be rich in hits. Some 3.5% of all compounds tested hit in one or more screens of this group.
Autofluor counter – flagged as autofluorescent in microsphere protease counterscreen | compound autofluorescence counterscreen, microsphere flow cytometry; hits give high values | fluorescence intensity (test concentration not listed) | hit rate 3.1% among 360,000; in the data active means fluorescence intensity above about 16000; inconclusive means no clear call, values can overlap the other calls
BoNT F protease – inhibitors of Botulinum neurotoxin F light chain protease; Multiplex microsphere protease cleavage assay, flow cytometry; inhibition, % at 10 µM; hit rate 0.22% among 360,000; in the data active means inhibition above about 35%, passing the limit was not always enough; inconclusive means no clear call, values can overlap the other calls
BoNT-A LC inh2 – BoNT A light chain protease inhibition; inhibition, % at 10 µM; hit rate 0.17% among 360,000; multiplex microsphere protease substrate cleavage, flow cytometry
Anthrax LF prot – anthrax lethal factor protease inhibition; multiplex microsphere protease cleavage assay, LF; inhibition, % at 10 µM; hit rate 0.12% among 360,000
BoNTA LC inh 1 – BoNT/A light chain protease inhibition | shares compounds with BoNT F protease | multiplex microsphere protease assay, flow cytometry | inhibition, % at 10 µM | hit rate 3% among 720; in the data active means inhibition above about 32%
BoNTF LC inh 1 – BoNT/F light chain protease inhibition; shares compounds with BoNT F protease; multiplex microsphere protease cleavage assay, flow cytometry; inhibition, % at 10 µM; 720 tested, under 10 active; AID 602140; call rule not given here
Anthrax LF CP1 – Bacillus anthracis lethal factor protease inhibition; shares compounds with BoNT F protease; multiplex microsphere protease cleavage assay, LF; inhibition, % at 10 µM; 720 tested, under 10 active; AID 602142; call rule not given here
Large screens that a line does not name were inactive (follow-up assays come after a bar, where shown). Unless noted, no stated cut-off is given here; in the data, active means inhibition above about 30%; inconclusive means no clear call, values can overlap the other calls; inactive means below that.

CC(C)CN(C(=O)CCNC(=O)c1ccccc1Cl)C1CCS(=O)(=O)C1 (stereo not drawn)	none
CC(C)n1c(NCc2ccccc2O)nc2ccccc21	BoNT F protease 49 | BoNTA LC inh 1 inactive | BoNTF LC inh 1 inactive | Anthrax LF CP1 inactive
COc1ccccc1N1N=C(c2ccc([N+](=O)[O-])cc2)CC1c1ccccc1 (stereo not drawn)	Autofluor counter 16503, BoNT-A LC inh2 38 | BoNTA LC inh 1 48 | BoNTF LC inh 1 inactive | Anthrax LF CP1 inactive
CSc1ccc(CN(C)CC(=O)NCCc2ccccc2)cc1	BoNT F protease 40 | BoNTA LC inh 1 inactive | BoNTF LC inh 1 inactive | Anthrax LF CP1 inactive
Cc1cc(C)cc(OCCNC(=O)C2CCN(S(=O)(=O)c3ccccc3)CC2)c1	none
CCC(C)NC(=O)C1CCN(S(=O)(=O)c2cccs2)CC1 (stereo not drawn)	none
COc1ncc(-c2c(-c3ccccc3OC)sc3ccccc23)cn1	none
O=C(Nc1ccccc1C(=O)O)c1cccc(S(=O)(=O)Nc2ccc(Br)cc2)c1	none | BoNTA LC inh 1 inactive | BoNTF LC inh 1 inactive | Anthrax LF CP1 inactive
Cc1cc(-c2c(C(=O)N3CCOCC3)c(C)nn2-c2ccccc2)no1	BoNT F protease inconclusive, Anthrax LF prot 34 | BoNTA LC inh 1 inactive | BoNTF LC inh 1 inactive | Anthrax LF CP1 inactive
O=C(Nc1ccc2nc(-c3cccs3)c(-c3cccs3)nc2c1)N1CCOCC1	Autofluor counter 18209, BoNT-A LC inh2 68, Anthrax LF prot 41 | BoNTA LC inh 1 39 | BoNTF LC inh 1 inactive | Anthrax LF CP1 inactive
Cc1ccc(-c2nnc(-c3cccnc3)o2)cc1	BoNT F protease 56 | BoNTA LC inh 1 inactive | BoNTF LC inh 1 inactive | Anthrax LF CP1 inactive
COc1ccc(Cl)cc1NC(=O)C1CC(c2c(F)cccc2Cl)=NO1 (stereo not drawn)	BoNT F protease 37 | BoNTA LC inh 1 inactive | BoNTF LC inh 1 inactive | Anthrax LF CP1 inactive
CCc1nnc(NC(=O)COc2ccccc2[N+](=O)[O-])s1	BoNT F protease inconclusive, Anthrax LF prot 30 | BoNTA LC inh 1 inactive | BoNTF LC inh 1 inactive | Anthrax LF CP1 inactive
O=C(CCS(=O)(=O)c1ccc(Cl)cc1)Nc1nc(-c2cccnc2)cs1	BoNT-A LC inh2 51 | BoNTA LC inh 1 inactive | BoNTF LC inh 1 inactive | Anthrax LF CP1 inactive
O=C(O)CSc1nnc(-c2ccc(Cl)cc2)n1-c1ccccc1	BoNT F protease 36 | BoNTA LC inh 1 inactive | BoNTF LC inh 1 inactive | Anthrax LF CP1 inactive
Cc1cc(F)ccc1S(=O)(=O)N1CCCOC1CNC(=O)C(=O)NCc1ccccn1 (stereo not drawn)	none
COc1ccccc1N1CCN(Cc2ccccc2F)CC1	none
Cc1nc2cc3ccccc3cc2n1C	none
O=C(c1cccc(S(=O)(=O)N2CCOCC2)c1)N1CCN(c2ccccc2)CC1	none
O=C(O)c1ccc(NS(=O)(=O)c2cccc(C(=O)Nc3ccc(Br)cc3)c2)cc1	BoNT F protease inconclusive, Anthrax LF prot 31 | BoNTA LC inh 1 inactive | BoNTF LC inh 1 inactive | Anthrax LF CP1 inactive
CCN(CC)S(=O)(=O)c1ccc(S(=O)(=O)NCc2cccs2)cc1	none
CCCn1c(SCC(=O)N2c3ccccc3Sc3ccccc32)nc2c1c(=O)n(C)c(=O)n2C	none
Cn1c(SCc2nc(-c3ccc(Cl)cc3)no2)nnc1-c1cccs1	none
Cc1ccc(C2CC(c3ccc(NS(C)(=O)=O)cc3)=NN2C(=O)c2ccco2)cc1 (stereo not drawn)	BoNT F protease 36 | BoNTA LC inh 1 inactive | BoNTF LC inh 1 inactive | Anthrax LF CP1 inactive
COc1ccc(NCC(=O)Nc2c(C)cccc2C)cc1S(=O)(=O)N1CCOCC1	none
Cc1ccc(C(=O)C(OC(=O)CCC(=O)Nc2cccc(C)c2)c2ccccc2)cc1 (stereo not drawn)	none
COc1ccc(-c2nnc(OC)c3ccccc23)cc1	BoNT F protease 37 | BoNTA LC inh 1 inactive | BoNTF LC inh 1 inactive | Anthrax LF CP1 inactive
CCc1ccccc1N1C(=O)C2C3C=CC(CC3)C2C1=O (stereo not drawn)	none
Fc1ccc(C2CC(c3ccco3)=NN2c2ccccc2)cc1 (stereo not drawn)	none
COc1ccccc1CN(C(=O)c1cnccn1)C(C(=O)NC1CCCCC1)c1cc(OC)c(OC)c(OC)c1 (stereo not drawn)	none
CCC(C)NC(=O)CSc1nc2c(sc(=S)n2Cc2ccco2)c(=O)n1-c1ccccc1 (stereo not drawn)	none
CCC(=O)Nc1cccc(C(=O)N(Cc2ccccc2)Cc2ccccc2)c1	BoNT F protease 44 | BoNTA LC inh 1 inactive | BoNTF LC inh 1 inactive | Anthrax LF CP1 inactive
CCn1nccc1C(=O)Nc1cc(Cl)ccc1Cl	none
O=C(Nc1ccccc1C(=O)O)c1cc(S(=O)(=O)Nc2cccc(F)c2)ccc1Cl	BoNT F protease inconclusive | BoNTA LC inh 1 inactive | BoNTF LC inh 1 inactive | Anthrax LF CP1 inactive
Cc1ccc(C(=O)COC(=O)CCNS(=O)(=O)c2ccccc2F)cc1	none
CCCOc1ccc(CN(C)c2ncnc(N)n2)cc1	BoNT F protease inconclusive
COC(CNC(=O)c1ccc2nc(-c3cccs3)c(-c3cccs3)nc2c1)OC	BoNT-A LC inh2 44 | BoNTA LC inh 1 inactive | BoNTF LC inh 1 inactive | Anthrax LF CP1 inactive
Cc1nc2ccc([N+](=O)[O-])cc2c(=O)n1Cc1cccc(F)c1	BoNT F protease 85, Anthrax LF prot 60 | BoNTA LC inh 1 inactive | BoNTF LC inh 1 inactive | Anthrax LF CP1 inactive
O=C(C[C@@H]1C/C=C\C[C@H](Cc2ccc(F)cc2)C(=O)OC[C@@H]2CCCN2C1=O)N[C@H](CO)Cc1ccccc1	none
CC(=O)c1ccc(-c2ccc(C(=O)NC3CC(C)(C)NC(C)(C)C3)o2)cc1	Autofluor counter inconclusive, BoNT F protease 36 | BoNTA LC inh 1 inactive | BoNTF LC inh 1 inactive | Anthrax LF CP1 inactive
Cc1ccc(-c2csc3nc4c5ccccc5c(NCCCN(C)C)nn4c(=O)c23)cc1	BoNT-A LC inh2 36 | BoNTA LC inh 1 inactive | BoNTF LC inh 1 inactive | Anthrax LF CP1 inactive
COC(=O)c1noc(-c2ccc(OC)cc2)n1	none
O=C(Cn1cnc2sc(-c3ccccc3)cc2c1=O)NCCc1ccccc1	BoNT F protease 45 | BoNTA LC inh 1 inactive | BoNTF LC inh 1 inactive | Anthrax LF CP1 inactive
CCOC(=O)CCCCC(=O)c1[nH]c(=O)[nH]c1CSc1nc(C)cc(=O)[nH]1	BoNT F protease 47 | BoNTA LC inh 1 inactive | BoNTF LC inh 1 inactive | Anthrax LF CP1 inactive
Cc1cccc(NC(=O)c2nc[nH]c2C(=O)N(C)Cc2ccccc2)c1	none
COc1ccc(CCNC(=O)C2CCN(S(=O)(=O)N3CCOCC3)CC2)cc1OC	BoNT F protease 36 | BoNTA LC inh 1 inactive | BoNTF LC inh 1 inactive | Anthrax LF CP1 inactive
COc1cccc(C(=O)NCc2ccc3c(c2)OCO3)c1	BoNT F protease 36 | BoNTA LC inh 1 inactive | BoNTF LC inh 1 inactive | Anthrax LF CP1 inactive
CCOCCCNC(=O)C(c1ccc(C)cc1)N(Cc1ccc2c(c1)OCO2)C(=O)CNC(C)=O (stereo not drawn)	BoNT F protease 35 | BoNTA LC inh 1 inactive | BoNTF LC inh 1 inactive | Anthrax LF CP1 inactive
CCCC(C(=O)NC(C)(C)CC)N(CC1CCCO1)C(=O)CNS(=O)(=O)c1ccc(F)cc1 (stereo not drawn)	Anthrax LF prot 30 | BoNTA LC inh 1 inactive | BoNTF LC inh 1 inactive | Anthrax LF CP1 inactive
ON=C(CCc1ccccc1)CCc1ccccc1	none
CCOC(=O)CCCCC(=O)c1[nH]c(=O)[nH]c1CSc1nc2ccccc2[nH]1	BoNT F protease 36 | BoNTA LC inh 1 inactive | BoNTF LC inh 1 inactive | Anthrax LF CP1 inactive
Cc1ccc(C(=O)Nc2ccccc2C(=O)O)cc1S(=O)(=O)Nc1ccccc1	none (no result: Autofluor counter, BoNT F protease, BoNT-A LC inh2, Anthrax LF prot) | BoNTA LC inh 1 inactive | BoNTF LC inh 1 inactive | Anthrax LF CP1 inactive
